Results reported in the supplement of paper PMC10338343.
± gives the standard deviation. The full ranking holds about 8,200 sequences; the median of “pre-steady-state target cleavage rate” is about 0.024, and the highest 2% start at about 1.3. Shown is part of a subset that was picked to be rich in the highest values.

System: MIWI (PIWIL1) piRISC loaded with L1MC piRNA (30 nt)
Experiment: pre-steady-state target cleavage rate (min^-1); MIWI and MILI are mouse PIWI proteins and EfPiwi is from a freshwater sponge; tags in brackets are library labels; higher = faster piRNA-guided slicing of the target
Details: guide: L1MC piRNA 5'p-UAACUAAAUACUAUGCAAGCUGUAGGUCCU
Method: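 Cleave-'n-Seq: a library of target RNAs (target site embedded in constant flanks, ACAGCATTCCGCGTTAGTGATATCCG... 5' flank; DNA-blocked outside the site) at 0.1 nM was incubated with 1 nM active mouse MILI or MIWI piRISC (synthetic 5'-monophosphorylated piRNA guide) with or without 500 nM mouse GTSF1 at 33 °C for 1 min to 16 h. Uncleaved targets were sequenced and normalised to non-target controls, and the pooled three trials were fitted to a burst-and-steady-state model to give the pre-steady-state cleavage rate (min^-1; k3 is constrained to at most 1e-4). Sequence is the target site only; target names encode pairing extent (gX:gY) and contiguous / 1-mismatch / 2-mismatch / bulge geometry. Fits with R² ≤ 0 are excluded.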

[1] = auxiliary factor: 500 nM mouse GTSF1
[2] = auxiliary factor: none (no GTSF1)

Row | Sequence | pre-steady-state target cleavage rate [1] | pre-steady-state target cleavage rate [2]
1 | UCCUGGAUGUCGAACGUAAGUAUUUAAUUA | < 0.0001 | –
2 | UCCACCAACAGCUUGCUUAGUAUUUAGUUA | 1.31 ± 0.061 | 0.026 ± 0.0061
3 | UCGUCCUACAGCUUGGAUAGUAUUUAGUUA | 1.56 ± 0.048 | 0.0586 ± 0.0084
4 | UCCUGCUACAGCUUGCAUUAGUAUUUAGUUA | 0.0188 ± 0.0083 | –
5 | UCCUGGAUGUCGAACCAUAGAUUUAGUUA | < 0.0001 | –
6 | UGGACAUACAGCUUGCAUAGUAUUUAGUUA | 1.23 ± 0.05 | 0.0916 ± 0.014
7 | AGGACCUACAGGUAGCAUAGUAUUUAGUUA | 1.04 ± 0.054 | 0.00995 ± 0.0022
8 | UCCUGGUACAGCUUGCAAUGUAUUUAGAAA | 0.0194 ± 0.0063 | –
9 | UCCUGGAUGUCCUUGCAUAGUAUAUUGUUA | 0.00947 ± 0.0039 | –
10 | AGGACCUACAUGCUUGCAUAGUAUUUAGUUA | 0.767 ± 0.056 | 0.0684 ± 0.013
11 | UCCACCUACAGCUUGCAUAGUAUUUCAGUUA | 0.691 ± 0.081 | 0.0139 ± 0.0037
12 | AGGACCUACAGCAUGCUUAGUAUUUAGUUA | 0.977 ± 0.058 | 0.0155 ± 0.0029
13 | UGGACCAUCAGCUUGCAUAGUAUUUAGUUA | 1.44 ± 0.056 | 0.101 ± 0.019
14 | UCCUGGUACAGCUAGCAUAGUAUUAAGUUA | 0.378 ± 0.051 | 0.00772 ± 0.0027
15 | UGGACCUACAGCUUGUAUAGUAUUUAGUUA | 1.77 ± 0.11 | 0.0563 ± 0.012
16 | UCCUGGUACAGCUUGCAUAGUAUUUAGUCUA | 0.0829 ± 0.026 | 0.00718 ± 0.0028
17 | AGGACCUACAGCUUCAUAGUAUUUAGUUA | 1.11 ± 0.053 | 0.0309 ± 0.0073
18 | UCCUGCUACAGGUUGCAUAGUAUUUACAAA | 0.117 ± 0.028 | –
19 | UCCUGGAUGUGCUUGCAUUGUAUUUAGUAA | 0.0234 ± 0.0059 | 0.00578 ± 0.0023
20 | UCCUCGUACAGCUUGCAUAGUAUUUAGUAA | 0.903 ± 0.048 | 0.0263 ± 0.0049
21 | UCCUGGAUCAGCUUGCUAAGUAUUUAGUAA | 0.00706 ± 0.004 | –
22 | UCGACGUACAGCUUGCAUAGUAUUUAGAAA | 0.288 ± 0.026 | 0.0106 ± 0.0026

Row | Sequence | pre-steady-state target cleavage rate [1] | pre-steady-state target cleavage rate [2]
23 | AGGACGUACAGCUUGCAAAGUAUUUAGUUA | 1.11 ± 0.057 | 0.0396 ± 0.0083
24 | UCGACAUACAGCUUGCAUAGUAUUUAGUUA | 1.38 ± 0.043 | 0.071 ± 0.012
25 | ACGACCUACAGCUUGGAUAGUAUUUAGUUA | 1.68 ± 0.067 | 0.0728 ± 0.011
26 | UCCUCGUACAGCUUGCAUAGUAAUUAGUUA | 0.952 ± 0.032 | 0.029 ± 0.007
27 | UCCACCUACAGCUUGUAUAGUAUUUAGUUA | 1.18 ± 0.048 | 0.0524 ± 0.0091
28 | UCCUGGUACAGCUUGCAUAGUAUUUUGAUA | 0.166 ± 0.031 | 0.00994 ± 0.0034
29 | UGGACGAUCAGCUUGCAUAGUAUUUAGAAA | 0.499 ± 0.048 | 0.0141 ± 0.0042
30 | AGGACUUACAGCUUGCAUAGUAUUUAGUUA | 1.39 ± 0.064 | 0.0831 ± 0.012
31 | UCGAGCUACAGCUUGCAUAGUAUUUAGUUA | 1.41 ± 0.062 | 0.0832 ± 0.014
32 | UCGAUCUACAGCUUGCAUAGUAUUUAGUUA | 1.61 ± 0.05 | 0.072 ± 0.013
33 | UCCUGGUUCAGCUUGCAUAGUAUUUACUUA | 0.18 ± 0.041 | 0.0237 ± 0.0048
34 | UCCUGCUACACCAUGCAUAGUAUUUAGUUA | 0.783 ± 0.035 | 0.00793 ± 0.002
35 | UGGACCUACAGCUUCCAUAGUAAUUAGUUA | 0.0113 ± 0.0031 | –
36 | AGGACCUACAGGAAGCAUAGUAUUUUCAAA | 0.132 ± 0.024 | –
37 | UCCUGGAACUGCAUGCAUAGUAUUUAGUUA | 0.442 ± 0.035 | 0.00687 ± 0.0019
38 | UGGACCUACUGCAUGCAUAGUAUUUAGUUA | 1.27 ± 0.08 | 0.0325 ± 0.0061
39 | UGGACCUACAGCUUGCAAAGUAUAUAGUUA | 0.895 ± 0.057 | 0.0204 ± 0.0062
40 | ACGACCUUCAGCUUGCAUAGUAUUUAGUUA | 1.45 ± 0.042 | 0.0921 ± 0.015
41 | UCCACCUACAGCGUGCAUAGUAUUUAGUUA | 1.06 ± 0.04 | 0.0325 ± 0.0056
42 | UGCACGUACAGCUUGCAUAGUAUUUAGUUA | 1.26 ± 0.045 | 0.0736 ± 0.01
43 | UGGACGUACUGCUUGCAUAGUAUUUAGUUA | 1.01 ± 0.051 | 0.056 ± 0.0091
44 | UCGACCUACAGCAUGCAUAGUAUUUAGUAA | 0.99 ± 0.072 | 0.0189 ± 0.0064

Row | Sequence | pre-steady-state target cleavage rate [1] | pre-steady-state target cleavage rate [2]
45 | UCCACUCUACAGCUUGCAUAGUAUUUAGUUA | 0.884 ± 0.029 | 0.0688 ± 0.012
46 | UCCUGGAUCACCAUGCAUAGUAUUUAGUUA | 0.0303 ± 0.0068 | –
47 | AGGACCUCACAGCUUGCAUAGUAUUUAGUUA | 1.28 ± 0.064 | 0.102 ± 0.017
48 | AGCUGCUACAGCUUGCAUAGUAUUUAGUUA | 1.49 ± 0.07 | 0.0697 ± 0.012
49 | UCCACCUACAGCUUCGAUAGUAUUUAGAAA | 0.0807 ± 0.021 | –
50 | AGCACCAACAGCUUGCAUAGUAUUUAGUUA | 1.03 ± 0.058 | 0.0664 ± 0.011
51 | UCCUCCAACAGCUUGCUUAGUAUUUAGUUA | 1.28 ± 0.054 | 0.0363 ± 0.0081
52 | UCCUGGAUCAGGAAGCAUAGUAUUUAGUUA | 0.00993 ± 0.0028 | –
53 | UCGACCUACAGGUUGCAUACUAUUUAGUUA | 0.273 ± 0.018 | 0.0207 ± 0.004
54 | UCCUGGAUGUGCUUGACAUAGUAUUUAGUUA | 0.0551 ± 0.0082 | –
55 | UGCACCUACAGCUUGCAUAGUAUUUUGUUA | 0.852 ± 0.083 | 0.0692 ± 0.015
56 | UCCUGGAUGUCGAACCAUACUAAUUAGUUA | – | < 0.0001
57 | AGGAGCUACAGCUUGGAUAGUAUUUAGUUA | 1.17 ± 0.081 | 0.0558 ± 0.0094
58 | UGGACCUACAGCUACCAUAGUAUUUAGUUA | 0.493 ± 0.043 | 0.00241 ± 0.0021
59 | UCCUGGACCAGCUUGCAUAGUAUUUAGUUA | 0.915 ± 0.048 | 0.0367 ± 0.0074
60 | UCCUCGUUCAGCUUGCAUAGUAUUUAGUUA | 1.4 ± 0.041 | 0.0653 ± 0.014
61 | AGGUCCUUCAGCUUGCAUAGUAUUUAGUUA | 1.42 ± 0.05 | 0.0947 ± 0.018
62 | UCCUCCUUCAGCUUGCAUAGUAUUUAGUUA | 1.23 ± 0.036 | 0.0537 ± 0.0085
63 | UCCAGCAACAGCUUGCAUAGUAUUUAGUUA | 1.19 ± 0.049 | 0.0797 ± 0.014
64 | AGGACCUACAGCUAGCAUAGUAUUUAGUUA | 1.16 ± 0.061 | 0.0412 ± 0.0085
